In the library only some 4.2% were active in any assay of this set; here they are far more common.
CHOP inh: blocks CHOP induction under ER stress; 220,000 compounds, 3.8% hits; inhibition, % at 10 µM; CHO-K1 CHOP-promoter luciferase, tunicamycin-induced, 15-18 h;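 active means compounds that reduced the stress-induced luciferase reporter signal by more than about 70% of percent inhibition, limit read from the data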
S1P4 ag: agonists of human S1P4 receptor. O95977. S1P4-expressing cell line, agonist reporter assay. activation, % at 4.98 µM. 220,000 compounds, 0.35% hits; in the data active means activation above about 11%
Target sequence (O95977 whole entry, looked up): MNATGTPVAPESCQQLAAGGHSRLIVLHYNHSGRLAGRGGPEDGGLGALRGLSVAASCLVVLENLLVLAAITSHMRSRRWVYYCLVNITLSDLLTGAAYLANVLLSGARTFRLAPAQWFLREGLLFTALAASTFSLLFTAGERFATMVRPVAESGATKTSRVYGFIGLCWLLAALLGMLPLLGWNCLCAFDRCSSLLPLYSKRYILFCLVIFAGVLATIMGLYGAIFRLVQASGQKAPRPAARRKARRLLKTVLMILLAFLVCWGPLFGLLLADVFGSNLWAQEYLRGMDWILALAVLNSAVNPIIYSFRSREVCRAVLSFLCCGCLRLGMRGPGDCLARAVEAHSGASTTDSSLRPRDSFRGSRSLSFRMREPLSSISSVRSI
S1P4 antag: blocks the human S1P4 receptor; inhibition, % at 4.98 µM; S1P4-expressing cells, antagonist mode, reporter read-out; 220,000 compounds, 0.26% hits; O95977; AID 1510; in the data active means inhibition above about 29%
Hsp70 activator: transcriptional activators of Hsp70; HeLa Hsp70 promoter luciferase reporter, luminescence; scaled: vehicle 0, proteasome-inhibitor control 100%; activation, % at 10 µM; 200,000 compounds, 0.04% hits; AID 1203;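 active means activation above the mean across all tested compounds plus 3 SD, cutoff set per campaign, cut at about 5.5% in these data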
Of the large screens only hits and unclear results are named; the others gave an inactive call.

Cc1cccc(NC(=S)N(CCc2nc3cc(C)c(C)cc3[nH]2)Cc2cccnc2)c1	CHOP inh 80
COc1ccc(C(C)C)cc1S(=O)(=O)N1CCN(c2ccccc2)CC1	none
c1nc(NC2CCCCCC2)c2[nH]cnc2n1	none
Cc1ccc(NS(=O)(=O)c2ccc(N3CCN(c4ccc(O)cc4)CC3)c([N+](=O)[O-])c2)c(C)c1	CHOP inh 73.3
O=c1[nH]c(Nc2nc3ccccc3o2)nc2c1CCCC2	CHOP inh 96.6
Cc1[nH]c2ccc(-c3n[nH]c(=S)n3-c3ccc(Br)cc3)cc2c1C	none
Cc1nn(CCO)c2nc(-c3cccs3)cc(C(F)(F)F)c12	CHOP inh 85.2
COc1ccc(OC)c(/C=N/n2c(-c3n[nH]c4c3CCC4)n[nH]c2=S)c1	none (no result: Hsp70 activator)
CSCCC(NS(=O)(=O)c1ccc(Cl)cc1)C(=O)OCC(=O)NC12CC3CC(CC(C3)C1)C2 (stereo unspecified)	CHOP inh 74.2
O=[N+]([O-])c1cc(C(F)(F)F)ccc1NCCCCNS(=O)(=O)c1ccc(Cl)cc1	none
O=C(NN=C1C2CC3CC(C2)CC1C3)c1cccs1	none
CC1CCN(CCOc2ccccc2-c2ccccc2)CC1	none
CCOC(=O)c1nn(-c2ccc(F)cc2)c(C)c1C(C)=O	none
CC1=NN(c2nc(-c3ccc(C)cc3)cs2)C(=O)C1N=Nc1ccc(C(N)=O)cc1 (stereo unspecified)	CHOP inh 106.7
CCCCCCc1cc2cc(S(=O)(=O)c3ccc(F)c(Cl)c3)c(=O)oc2cc1O	CHOP inh 91
COc1cc2[nH]c(=O)n(CCC(=O)N3CCN(Cc4ccccc4)CC3)c(=O)c2cc1OC	none
CCOC(=O)Cn1nnnc1CN(CCc1ccccc1)Cc1cc2cc(CC)ccc2[nH]c1=O	CHOP inh 80.5
CCSc1nnc(NC(=O)NC(CC)(C(F)(F)F)C(F)(F)F)s1	CHOP inh 90
O=C(COC(=O)c1ccco1)NC(c1ccccc1)c1ccccc1	none
O=C(NNC(=O)c1ccc(-c2ccccc2)cc1)c1ccccc1	CHOP inh 81
CCCn1c(SCC(=O)c2ccc(CC)cc2)n[nH]c1=O	none
CCN(CC)C(=O)COC(=O)c1ccc(C)c(NC(=O)c2ccco2)c1	none
COc1ccccc1C(=O)NC(=S)/C=C1/N(C)c2ccccc2C1(C)C	CHOP inh 73
N#Cc1nc(COc2ccccc2F)oc1NCCc1ccccc1	CHOP inh 79.6
COc1cccc(-c2nc3ccccc3s2)c1	CHOP inh 72.6
O=C(Cn1nnc(-c2ccccc2NC(=O)c2cccs2)n1)Nc1ccccc1	CHOP inh 80
COc1ccc(Cl)cc1NC(=O)CN1CCC(n2nnc3cc(F)ccc32)CC1	none
CCCCc1ccc(-c2csc(/C(C#N)=C\c3ccc(C)o3)n2)cc1	none
CC1=C(C(=O)OC2CCCCC2)C(c2cccs2)n2c(nc3ccccc32)N1 (stereo unspecified)	CHOP inh 84
Cc1ccc(-c2nnc(N3CCC(C)CC3)c3ccccc23)cc1C	CHOP inh 90.3
Cc1ccc(NC(=O)CSc2nnc(CNC(=O)C34CC5CC(CC(C5)C3)C4)n2-c2ccc(F)cc2)cc1	CHOP inh 79
COC(=O)c1ccc(Cn2c(C)cc(C)[n+]2C)o1	CHOP inh 73
CSCCC(NC(=O)c1ccccc1)C(=O)OCC(=O)Nc1ccc(C)c(Cl)c1 (stereo unspecified)	CHOP inh 81.8
COc1cc(NS(=O)(=O)c2ccc(N/C=C(\C#N)c3nc4cc(Cl)ccc4o3)cc2)nc(OC)n1	CHOP inh 91.8
Nc1ccc(OC(=O)Nc2ccc(O)cc2)cc1	CHOP inh 82 (no result: Hsp70 activator)
O=C(NCc1ccco1)c1cc2n(n1)C(C(F)(F)F)CC(c1ccc(Br)cc1)N2 (stereo unspecified)	CHOP inh 77
N#Cc1c(C(F)(F)F)cc(-c2ccc(F)cc2)[nH]c1=O	none
NC(=O)CN1CCN(C2CC(=O)N(CCc3ccccc3)C2=O)CC1 (stereo unspecified)	none
CCC(C)(C)c1ccc(OCCCC[n+]2ccc(C)cc2)c(C(C)(C)CC)c1	CHOP inh 76.2
CC12CCCCN1CCCc1c2[nH]c2ccccc12 (stereo unspecified)	none
Cc1cccc(OCCCCNCc2ccccc2)c1	none
Cc1cc(C)nc(Sc2ncnc(N)c2[N+](=O)[O-])n1	CHOP inh 102
CC(=NCCCn1ccnc1)C1=C(O)c2ccccc2C1=O	none
CCOC(=O)c1c(Nc2ccc(Cl)cc2)sc(/C=C2\C=Nc3ccccc32)c1O	CHOP inh 76.2
O=C(CCC(=O)OCC(=O)c1ccc(Br)cc1)Nc1cccc2cccnc12	none
O=C(CCc1ccccc1)NNC(=O)Cc1ccc(Cl)cc1	none
CC1=CC(=O)C=CC1(C)C(Cl)Cl (stereo unspecified)	none

Source: PubChem
